Only some compounds are listed: those with a hit (about 0.64% of all), similar ones and a draw of the others.
PvdQ inh – P. aeruginosa PvdQ acylase inhibition. purified PvdQ acylase, fluorescence plate reader. AID 488965. 340,000 tested, 0.063% active. inhibition, % at 10 µM; in the data active = inhibition above about 30%, passing the limit was not always enough; inconclusive = no clear call, values can overlap the other calls
AI-2 QS mod – Vibrio harveyi AI-2 quorum sensing modulation; Vibrio harveyi JMH597 AI-2 luminescence/OD600 ratio, 9 h; hits give low values; strain lacks LuxN and CqsS sensors; 0 = neutral-control median; activity change, % at 7.5 µM; 300,000 tested, 0.4% active; AID 2094; in the data active = activity change below about -75%, passing the limit was not always enough; inconclusive = no clear call, values can overlap the other calls;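 note: luminescence divided by OD600 gain over 9 h not by final OD600 alone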
ERp5 block – blocks human ERp5 reductase activity on insulin; inhibition, % at 9.99 µM; ERp5 insulin aggregation, absorbance 650 nm, 90 min; 350,000 tested, 0.05% active; AID 651711; Q15084;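 active = mean replicate inhibition above about 25%, with every replicate also reaching it, limit read from the data, passing the limit was not always enough; inconclusive = only one of those two criteria met; inactive = neither criterion met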
Target sequence (Q15084 whole entry, looked up): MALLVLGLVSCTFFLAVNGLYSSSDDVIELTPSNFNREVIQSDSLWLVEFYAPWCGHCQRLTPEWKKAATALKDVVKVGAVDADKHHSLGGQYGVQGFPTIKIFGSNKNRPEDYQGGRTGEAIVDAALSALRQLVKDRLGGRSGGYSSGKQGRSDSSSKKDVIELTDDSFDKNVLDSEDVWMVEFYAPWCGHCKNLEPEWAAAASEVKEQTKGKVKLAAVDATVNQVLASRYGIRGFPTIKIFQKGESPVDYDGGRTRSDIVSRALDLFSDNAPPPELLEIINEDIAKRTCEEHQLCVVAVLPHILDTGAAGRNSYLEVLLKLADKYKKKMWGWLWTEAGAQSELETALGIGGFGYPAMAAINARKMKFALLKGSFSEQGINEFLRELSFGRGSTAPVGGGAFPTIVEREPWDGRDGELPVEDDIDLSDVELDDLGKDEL
Vif imaging – blocks HIV Vif function | inhibition, % at 7.49 µM | 340,000 tested, 0.35% active | HEK293T cells, Vif self-association by quenched fluorescence, imaging, 24 h; in the data active = inhibition above about 50%, passing the limit was not always enough; inconclusive = no clear call, values can overlap the other calls; inactive = below about 31%
PDI inh – PDI (human) enzyme inhibition; P07237; PDI insulin aggregation turbidity, A650, 90 min; inhibition, % at 10 µM; 350,000 tested, 0.052% active; AID 588391;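 active = mean inhibition across replicates of 30% or more, whatever share of single replicates reach that level; inconclusive = mean inhibition below 30% while every single replicate reaches 30%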
Of the large screens only hits and unclear results are named; the others gave an inactive call.

O=[N+]([O-])c1ccc(N2CCCCC2)nc1	PvdQ inh 39
CO[C@@H]1CN(C)C(=O)c2cc(NC(=O)c3ccccc3F)ccc2OC[C@H](C)N(CC2CCOCC2)C[C@@H]1C	none (no result: PvdQ inh, AI-2 QS mod, Vif imaging, PDI inh)
CC1=Nc2cc(C(=O)O)ccc2Sc2ccc(C)cc21	AI-2 QS mod -90
C[C@@H]1CN([C@@H](C)CO)S(=O)(=O)c2ccc(C#CC3CC3)cc2O[C@H]1CN(C)C(=O)c1cnccn1	none (no result: PvdQ inh, AI-2 QS mod, Vif imaging, PDI inh)
O=C(Nc1ccncc1)C1CC(=O)N(c2ccccc2)C1 (stereo not given)	ERp5 block 28 (no result: AI-2 QS mod)
COc1ccc(CN2CCC(C)=CC2C)cc1 (stereo not given)	none (no result: PvdQ inh, AI-2 QS mod, Vif imaging, PDI inh)
O=C(C[C@@H]1CC[C@H](NC(=O)Cc2cccnc2)[C@@H](CO)O1)Nc1ccccc1	none (no result: PvdQ inh, AI-2 QS mod, Vif imaging, PDI inh)
O=[N+]([O-])c1ccc(N2CCCC2)nc1	PvdQ inh 39
C[N+](C)(C)CC(O)CC(=O)O (stereo not given)	Vif imaging 116
COc1ccc(/C=C/C(=O)c2cc(F)ccc2OC(=O)c2ccccc2OC)cc1OC	Vif imaging 91, PDI inh inconclusive
Fc1ccc(CSc2nnc(-c3ccco3)o2)cc1	AI-2 QS mod inconclusive
CCCCC(=O)OC1CCC2C3CCc4cc(O)ccc4C3CCC12C (stereo not given)	PDI inh 71 (no result: AI-2 QS mod)
Cc1ccc(F)cc1S(=O)(=O)N[C@@H]1CCN(Cc2cccc3[nH]ccc23)C1	none (no result: PvdQ inh, AI-2 QS mod, Vif imaging, PDI inh)
COc1ccccc1-c1ccc(C2[C@H]3CNC[C@@H]2N3S(=O)(=O)c2ccc(C)cc2)cc1 (stereo not given in full)	none (no result: PvdQ inh, AI-2 QS mod, Vif imaging, PDI inh)
O=C(C[C@H]1C[C@@H]2c3cc(NS(=O)(=O)c4ccc(F)cc4)ccc3O[C@@H]2[C@@H](CO)O1)N1CCOCC1	none (no result: PvdQ inh, AI-2 QS mod, Vif imaging, PDI inh)
O=C(NCC1CCCCC1)[C@@H]1[C@@H](CO)[C@@H]2Cn3c(cccc3=O)[C@H]1N2C(=O)c1ccncc1	none (no result: PvdQ inh, AI-2 QS mod, Vif imaging, PDI inh)
CO[C@H]1CN(C)C(=O)c2cc(NC(=O)c3ccccc3F)ccc2OC[C@@H](C)N(CC2CCOCC2)C[C@@H]1C	none (no result: PvdQ inh, AI-2 QS mod, Vif imaging, PDI inh)
O=C(c1cccnc1)N1CCCCN2[C@H](C1)[C@H](c1ccc(C#Cc3ccccn3)cc1)[C@@H]2CO	none (no result: PvdQ inh, AI-2 QS mod, Vif imaging, PDI inh)
O=C(O)CCSC1CC(=O)N(c2ccccc2)C1=O (stereo not given)	none
COc1ccc(Cl)cc1C(Nc1cccnc1)c1ccc2cccnc2c1O (stereo not given)	AI-2 QS mod -82
Cc1cccc2nc(CSc3nc4ccccc4o3)cn12	AI-2 QS mod -93
COc1ccc(S(=O)(=O)NC2(C(F)(F)F)NC(=O)N(CCc3ccccc3)C2=O)cc1 (stereo not given)	Vif imaging 55
COC(=O)Nc1ccc(S(=O)(=O)Nc2ncccn2)cc1	none
CC(=O)NC(c1ccccc1)c1cc([N+](=O)[O-])c2cccnc2c1O (stereo not given)	AI-2 QS mod -90
COc1ccc(C=C2CS(=O)(=O)CC(=Cc3ccc(OC)cc3)C2=O)cc1	Vif imaging 112 (no result: PvdQ inh, AI-2 QS mod)
O=[N+]([O-])c1ccc(N2CCCCC2)cc1	PvdQ inh 48
CN(Cc1ccc(OCC(O)CN2CCCCC2)cc1)Cc1ccnc2ccccc12 (stereo not given)	none
Cc1ccc(Cl)cc1N1CCN(C(c2cccnc2)c2nnnn2C2CCCCC2)CC1 (stereo not given)	Vif imaging 71 (no result: ERp5 block)
CC(C)(C)c1ccc(CNc2ccc([N+](=O)[O-])cn2)cc1	AI-2 QS mod -83 (no result: ERp5 block)
COC(=O)c1cccc(NC(=O)CN2CCOCC2)c1	none (no result: ERp5 block)
CCOC(=O)C1CCN(c2ccc([N+](=O)[O-])cc2)CC1	PvdQ inh 37
COc1ccc2c3c(n(C)c2c1)[C@@H](CO)N(C(=O)NC(C)C)CC31CN(CC2CCOCC2)C1	none (no result: PvdQ inh, AI-2 QS mod, Vif imaging, PDI inh)
O=C1C2C(C(=O)N1Cc1ccco1)C1C=CC2C12CC2 (stereo not given)	PvdQ inh 87 (no result: ERp5 block)
Cc1cc(NC(=O)CSc2nc3ccccc3c(=O)n2-c2ccccc2)no1	Vif imaging 55
Cc1noc(C)c1NC(=O)NCC[C@@H]1CC[C@H](NC(=O)c2ccncc2)[C@H](CO)O1	none (no result: PvdQ inh, AI-2 QS mod, Vif imaging, PDI inh)
N#Cc1cc([N+](=O)[O-])ccc1N1CCCC1	PvdQ inh 89
O=C(Cn1nc(-c2ccccc2)ccc1=O)NCc1ccc(F)cc1	none
Cc1ccccc1Nc1c(C)c(C)nc2ncnn12	Vif imaging 143
CCS(=O)(=O)N1[C@@H](CO)[C@@H](c2ccccc2)C12CN(C(=O)C1CC1)C2	none (no result: PvdQ inh, AI-2 QS mod, Vif imaging, PDI inh)
O=C(NC1CCCCC1)N[C@@H]1CC[C@@H](CCNS(=O)(=O)c2ccccc2)O[C@H]1CO	none (no result: PvdQ inh, AI-2 QS mod, Vif imaging, PDI inh)
Cc1ccc(-n2c([O-])nc(-[n+]3ccccc3)c2C=O)cc1	Vif imaging 51 (no result: ERp5 block)
Cc1cc(NC(=O)CSc2nnc(C)c(=O)[nH]2)no1	Vif imaging 69
C[C@H]1CN([C@@H](C)CO)C(=O)Cc2cc(NC(=O)Cc3ccccc3)ccc2O[C@H]1CN(C)Cc1ccc(Cl)c(Cl)c1	none (no result: PvdQ inh, AI-2 QS mod, Vif imaging, PDI inh)
O=C1C2C3C=CC(C4CC34)C2C(=O)N1Cc1ccco1 (stereo not given)	PvdQ inh 41
O=Cc1s/c(=N\S(=O)(=O)c2ccccc2)n(CCCCl)c1Cl	Vif imaging 57
Cc1nn(C)cc1CN(C)Cc1ccc(OCC(O)CN2CCCCC2)cc1 (stereo not given)	Vif imaging 64
CO[C@@H]1CN(C)C(=O)c2ccc(NC(=O)Nc3cccc(F)c3)cc2OC[C@@H](C)N(C(=O)Nc2c(C)noc2C)C[C@@H]1C	none (no result: PvdQ inh, AI-2 QS mod, Vif imaging, PDI inh)
CCn1c(SCC(=O)Nc2cc(C)on2)nnc1-c1ccc(OC)cc1	Vif imaging 50
CCN(CC)c1ccc(NC(=S)NC(=O)Cc2ccccc2)cc1	none (no result: ERp5 block)
CC1=Nc2cc(C(=O)O)ccc2Sc2c(C)ccc(C)c21	Vif imaging 69
CC1=Nc2cc(C(=O)NCCCN3CCN(C)CC3)ccc2Sc2ccc(C)cc21	none
CC(=O)c1ccc2cccc3c2c1N=CN3C	Vif imaging 67 (no result: ERp5 block)
O=C(NCc1cccnc1)C1CCN(S(=O)(=O)c2cccc(C(F)(F)F)c2)CC1	none (no result: AI-2 QS mod)
O=C(/C=C/c1cccc([N+](=O)[O-])c1)NCc1ccc2c(c1)OCO2	none (no result: ERp5 block)
O=C1S/C(=C/c2ccc(N3CCOCC3)o2)C(=O)N1Cc1c(F)cccc1Cl	Vif imaging active (no result: ERp5 block)
Cc1cc(C)nc(SCC(=O)Nc2ccc(N3CCOCC3)c(Cl)c2)n1	none (no result: AI-2 QS mod, ERp5 block)
Cc1ccc(Cl)cc1N1CCN(C(c2ccc(C#N)cc2)c2nnnn2C2CCCC2)CC1 (stereo not given)	none (no result: AI-2 QS mod, ERp5 block)
CC1=Nc2cc(C(=O)NCc3ccco3)ccc2Sc2ccc(C)cc21	AI-2 QS mod -98 (no result: ERp5 block)
Cc1c(O)ccc2c(CC(=O)N[C@@H](Cc3c[nH]c4ccccc34)C(=O)O)cc(=O)oc12	PDI inh 60
O=C(COC(=O)CCc1nc2ccccc2c(=O)[nH]1)Nc1c(Cl)cccc1C(F)(F)F	ERp5 block 26
